Data on 39 compounds can be found in PubChem BioAssay (NCI).

Where “and” joins values, the source holds several entries; their conditions need not be identical. Identical values can stand only once. This is part of a sample that, as a whole, favours compounds with a hit. Of some 83,000 tested, about 20% had one in any assay.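 Cell lines were cultured in 96-well plates, exposed to a single compound concentration, and assessed for percent growth 48 hours later.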 A number with no mark means an inactive call. Calls of active or inactive are those of the source. Rule for the calls: active = growth percent below 10; inactive = the rest.

The test system of the assay is HL-60(TB) leukemia. In words: NCI-60 one-dose screen, 48 h (100 = growth as untreated, 0 = no growth, -100 = all killed). Conditions: 10 µM unless noted.
For `C[N+](C)=c1ccc2nc3c(cc(Nc4ccccc4)c4ccccc43)oc-2c1`, the growth is 25.8%.

For `COc1cc(OCc2cccc(Br)c2C)cc(OC)c1C=O`, the growth is 92.6%.

`O=C1Nc2ccccc2[C@]12CC(c1ccccc1)=NN2`: the growth is -15.8% (active).

Turning to `CCC(=O)Oc1ccc(OCc2ccccc2)cc1`, the growth was 35.9% and 84.2%.

With `Cc1cc(OC(=O)c2ccc([N+](=O)[O-])cc2)nc2[nH]c(=O)sc12`, the growth is 99.5%.

Regarding `Fc1ccc(-n2cc(COc3ncnc4sc5c(c34)CCCC5)nn2)cc1Cl`, the growth was 101%.

For `CCOC(=O)C1CCCN1C(=O)C1(NC(C)=O)CCCC1` (centres undefined), the growth is 98.4%.

Consider `C#CCn1cc(C=C2C(=O)NC(=S)NC2=O)c2cc(Cl)ccc21`, for which the growth was -4.45% (active).

Consider `Cc1nc2ncnc(Cl)c2[nH]1`, for which the growth is 75.4%.

For `Cc1c(C(=O)/C=C/c2csc3ccccc23)[n+](=O)c2ccccc2n1[O-]`, the growth is 67.7%.

As to `Cc1cccc(CO)c1`, the growth was 109%.

Regarding `CN1C(=O)NC(c2ccc(Cl)cc2)(c2ccc(Cl)cc2)C1=O`, the growth is 78.2%.

For `Cc1ccc2c(c1)C(=O)/C(=C\Nc1ccc(C(N)=O)cc1)C(O)O2` (centres undefined), the growth is 130%.

Turning to `CSc1nc2sc3cc(Cl)ccc3n2c(=N)c1C#N`, the growth was 121%.

Consider `CCOC(=O)C1=CN(C)C=C(C(=O)OCC)C1c1cc(Br)c(OCC)c(OC)c1`, for which the growth was 66.7%.

On to `N#Cc1c(-c2ccc(O)cc2)c2c(N)nn(-c3ccccc3)c2[nH]c1=O`, for which the growth was 102%.

As for `O=C1CCc2c(sc3[nH]c(=S)n(-c4ccc(OC(F)(F)F)cc4)c(=O)c23)C1`, the growth is 39.7%.

On to `COc1cc(C)c(Cl)cc1C1=NN(c2ccc(S(N)(=O)=O)cc2)C(/C=C/c2ccccc2)C1` (centres undefined), for which the growth was 63.6%.

Consider `Clc1ccc2c(NCCNc3nc(N4CCCCC4)nc4ccccc34)ccnc2c1`, for which the growth is -61.2% (active).

In the case of `Clc1ccc(Nc2nnc(COc3ccccc3)c3ccccc23)cc1`, the growth was -15.7% (active).

With `COc1cc(NC2CCC(=O)N2c2ccc(Cl)cc2Cl)cc(OC)c1OC` (centres undefined), the growth was -3.13% (active).

For the compound `COc1cc(-c2nn(-c3ccc(NC(=O)c4ccc(Cl)c(C(F)(F)F)c4)cc3)cc2-c2ccncc2)ccc1Cl`, the growth was 12%.

For the compound `CC(C)(C)n1cc(-c2ccnc(NCCNS(=O)(=O)c3cccc4ccccc34)c2)c(-c2cccc(F)c2)n1`, the growth is -52.3% (active).

Consider `O=C1OC(=O)C2C1CC=CC2c1ccccc1` (centres undefined), for which the growth is 69.1%.

Regarding `CC(C)(C)n1cc(-c2ccnc(NCCCNS(=O)(=O)c3ccc(Cl)cc3)c2)c(-c2cccc(F)c2)n1`, the growth was 85.8%.

As for `C=C1c2c(C)nn(-c3ccc(OC)cc3)c2N(C)C23C[C@@H]1C1(C)c4c(C)nn(-c5ccc(OC)cc5)c4N(C)C(C)(C[C@H]12)C3` (some centres undefined), the growth was -2.21% (active).

As for `Cc1ccccc1Cn1cnc2ccc(-c3cc(NC(=O)c4ccc(NC5CCN(C)CC5)cc4)n[nH]3)cc21`, the growth is 79.4%.

Turning to `C=CCOc1ccc2c(c1)CC=C1[C@@H]2CC[C@]2(C)C(=O)/C(=N/O)C[C@@H]12`, the growth was 22.7%.

Regarding `COc1ccc(-c2nc(-c3ccccn3)c(-c3ccccn3)n2CC(C)C)cc1OC1CCCC1`, the growth was -43.5% (active).

As for `CCCCN1C(=O)/C(=c2\sc3n(c2=O)C2C(NN=3)N(CC)C(=O)N2CC)c2ccccc21` (centres undefined), the growth was -52.2% (active).

As to `Cc1cc2nc3ccc(=[N+](C)C)cc-3sc2cc1N`, the growth is -50.3% (active) and -34.8% (active).

Consider `CC(CN(C)C)CN1c2ccccc2CCc2ccccc21` (centres undefined), for which the growth is 108%.

In the case of `Cc1ccc(N2CCN(C(=S)c3cccs3)CC2)cc1`, the growth was 93.3%.

As to `C/C(=N\Nc1cc(C)c2ccccc2n1)c1ccccn1`, the growth was -47.1% (active).

Take `Cn1cc(-c2nonc2-c2c[nH]c3ccc(Br)cc23)c2cc(Br)ccc21`: the growth is 54%.

As to `CN(C)CCCOc1c(Br)cc(/C=C/C(=O)N(C)CCc2cc(Br)c(OCCCN(C)C)c(Br)c2)cc1Br`, the growth was 81.9%.

Consider `CSc1nc(N)c(CNC(C)c2ccccc2)c(=O)n1C` (centres undefined), for which the growth was 81.1%.

For the compound `NCCN1CCN(c2nccc(-c3ccc4ccccc4c3)n2)CC1`, the growth was 34.3%.

In the case of `COc1cc(C(=O)N2CCN(c3ccccc3)CC2)c2ccccc2n1`, the growth was -1.74% (active).
